# Assay results from PubChem BioAssay.
# Values without a mark were called inactive. Active and inactive are the calls of the source.
# Experiment: budding yeast growth changes without added modifier – OD600, strain BY4716, 24 h, basal condition, primary screen (AID 1173)
# Conditions: S. cerevisiae BY4716 growth, OD600, 24 h; higher = more signal, called active from +8 up or from −8 down
row,SMILES,z-score
1,C=C(COC)/C(=C/C[C@H](OC(C)=O)c1ccccc1OCCO)c1cc(C(=O)OC)ccc1OC,-1.14
2,C=C(CCCC)/C(=C/C[C@H](OC(=O)c1ccncc1)c1cccc(OCCO)c1)c1cnc2ccccc2c1,0.527
3,C=C(COC)C(=O)CC[C@@H](OC(C)=O)c1ccccc1OCCO,-0.947
4,COc1ccc(C(O)C2C=CC3C(=O)N(c4ccccc4)C(=O)C3N2Nc2ccc(C#N)cc2)cc1OCc1ccccc1 (stereo not drawn),0.0151
5,CCOC(=O)C1=CC[C@@H](c2ccc(OC)cc2)N(S(=O)(=O)c2ccc(C)cc2)[C@H]1c1ccc(C)cc1,1.31
6,C=C(CCCC)/C(=C/C[C@H](OC(C)=O)c1cccc(OCCO)c1)c1cnc2ccccc2c1,1.13
7,CC(=O)OCC1C2CC[C@H]3C(OCc4ccc(F)cc4C(F)(F)F)OC[C@]4(C)[C@H]3C2=C(CN4C(=O)OC(C)(C)C)[C@H](C)C1COC(C)=O (stereo partly drawn),1.69
8,CC(C)(C)OC(=O)CC[C@]1(C(=O)NCC(O)CO)N=C(c2ccc(OCCCO)cc2)O[C@H]1c1ccccc1N=[N+]=[N-] (stereo partly drawn),-0.66
9,COC(=O)[C@@]1(Cc2ccc(F)cc2)[C@H]2c3cc(C(=O)N(C)C)n(CCc4ccc(O)c(O)c4)c3C[C@H]2CN1C(=O)c1ccccc1,0.634
10,CC[C@@H]1C=C(C(=O)O)[C@H](c2ccc(OC)cc2)N1S(=O)(=O)c1ccc(C)cc1,0.77
11,COC(=O)[C@@]1(Cc2ccccc2)N=C(c2ccc(OCCCO)cc2)O[C@H]1c1ccccc1CN=[N+]=[N-],1.24
12,COc1ccc(C(=O)Nc2cccc(CN3C(=O)[C@@]4(O[C@@H](CC(=O)N5CCC[C@H]5CO)[C@H]([Si](C)(C)c5ccc(OC)cc5)[C@H]4C)c4ccccc43)c2)cc1,-0.0739
13,CC(=O)c1ccc(C(O)C2C=CC3C(=O)N(c4ccccc4)C(=O)C3N2Nc2ccc(C(C)C)cc2)cc1 (stereo not drawn),-0.829
14,COc1ccccc1CN1C(=O)c2ccccc2[C@](Cc2ccccc2I)(C(=O)NCC(C)C)[C@@H]1c1ccc(CO)cc1,-0.441
15,C=CCNC(=O)[C@H]1[C@@H]2C(=O)O[C@@H](c3ccccc3)[C@@H](c3ccccc3)N2[C@@H](c2ccc(OCCO)cc2)[C@]12C(=O)Nc1ccc(C#CC3(O)CCCCCC3)cc12,0.868
16,[N-]=[N+]=Nc1ccccc1C[C@@]1(C(=O)NCC(O)CO)N=C(c2ccc(OCCCO)cc2)O[C@@H]1c1ccccc1 (stereo partly drawn),-2.46
17,CCOC(=O)c1cn(C[C@H](Cc2ccccc2)NC(=O)N[C@H](CO)CCc2oc(C(C)=O)c(C(=O)OC)c2C(=O)OC)nn1,-2.76
18,Cc1ccc(S[C@]2(C(=O)NCCCN(C)C)CC(=O)N(Cc3ccccc3C(F)(F)F)[C@@H]2c2ccc(CO)cc2I)cc1,-4.57
19,COCCOC(=O)N1C(=O)[C@@]2(c3cc(C#CCNC(N)=O)ccc31)[C@H](C(=O)Nc1nc3ccccc3s1)[C@H]1C(=O)O[C@H](c3ccccc3)[C@H](c3ccccc3)N1[C@@H]2c1ccccc1OCCO,0.21
20,Cc1ccc(S[C@]2(C(=O)NC3CC3)CC(=O)N(C(C)C)[C@@H]2c2ccc(CO)cc2I)cc1,-3.47
21,COc1cc(CO)cc(I)c1O[C@H]1C=C(C(=O)NCCO)C[C@@H]2O[C@H]12,-11.2 (active)
22,CC(=O)NCCCC[C@@H]1NC(=O)[C@H]2C[C@@H](C(=O)NCCCCCCNC(=O)CS)[C@@H](c3cccc(OCCO)c3)N2C1=O,0.535
23,C=CC[C@@]1(C(=O)OC)N=C(c2ccc(OCCCO)cc2)O[C@@H]1c1ccccc1N=[N+]=[N-],-1.28
24,CCC(CC)C(O)C1C=CC2C(=O)N(c3ccccc3)C(=O)C2N1Nc1ccccc1F (stereo not drawn),0.153
25,CN1C(=O)C2C(C1=O)C1C=C(CCCO)C2C(C2CC2)N1Cc1cccc(OC(F)(F)F)c1 (stereo not drawn),-1.13
26,C=C(CCCC)C(=O)CC[C@H](OC(=O)c1ccccc1-c1ccccc1C(=O)O)c1ccc(OCCO)cc1,-1.6
27,COC(=O)[C@@]1(Cc2ccc(F)cc2)[C@H]2c3cc(C(=O)N(C)C)n(C)c3C[C@H]2CN1C(=O)c1ccccc1,0.109
28,O=C(NC1CC1)[C@@H]1c2ccccc2C(=O)N(Cc2cc(C(F)(F)F)cc(C(F)(F)F)c2)[C@H]1c1ccc(CO)cc1,-0.313
